For three compounds, AC50 and outcome results are on record in PubChem BioAssay (EPA / NIEHS).

Structures are written as SMILES. Several values for one entry are separate records, joined by “and”; a condition that tells them apart may be missing. Identical values can stand only once. Records with an inconclusive call do not appear. The source holds several records for some structures; these can differ, active in one and inactive in another. Activity calls are given as the source filed them. The calls were made as follows, unless noted: active = hit-call score of the fitted dose curve at least 0.9, where 1 is the maximum; inactive = score below 0.9.

A short description of experiment [1]: ATG_NFI_CIS: Attagene CIS-FACTORIAL HepG2 Assay for human Nuclear Factor I (NFI) (AID 2282989). The note with it: HepG2 cis-regulatory reporter, NFI response element transcription; actives raise or lower the signal. The procedure, abridged: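 HepG2 cells transiently transfected with cis-element-driven multiplexed reporter transcription units, dosed for 24 h. Reporter mRNA quantified by RT-PCR, fluorescent labelling, HpaI digestion and capillary electrophoresis; bidirectional fit versus DMSO baseline.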

The target in experiment [2] is Myc proto-oncogene protein (Homo sapiens) (UniProt P01106). Description: ATG_Myc_CIS: Attagene CIS-FACTORIAL HepG2 Assay for human Myelocytomatosis (Myc) Proto-Oncogene Transcription Factor (AID 2282990). The note with it: HepG2, Attagene cis-reporter transcription factor activity; actives raise or lower the signal. The procedure, abridged: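 HepG2, transient MRTU transfection (cis promoters, endogenous TFs); 24 h dosing; TriZol RNA → oligo(dT) RT → PCR → 6-FAM primer extension → HpaI cut → CE. Bidirectional fit vs DMSO.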

Experiment [3] can be described thus: ATG_NF_kB_CIS: Attagene CIS-FACTORIAL HepG2 Assay for human Nuclear Factor Kappa B (NF-kB) (AID 2282991). The note with it: HepG2 Attagene cis-factorial NF-kB reporter mRNA; actives raise or lower the signal. The procedure, abridged:
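Multiplexed cis-reporter assay in transiently transfected HepG2. 24 h treatment; RNA isolated, RT-PCR, labelled fragments resolved by CE. DMSO baseline.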

Experiment [4] in a line: ATG_NRF2_ARE_CIS: Attagene CIS-FACTORIAL HepG2 Assay for human Nuclear Factor Erythroid 2 Related Factor 2 (NFR2) response to Antioxidant Response Elements (ARE) (AID 2282992). As to conditions: HepG2 Attagene ARE/NRF2 reporter, transcription factor activity; actives raise or lower the signal. The procedure, abridged:
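Endogenous transcription factor activity read out as reporter transcript levels (RT-PCR plus capillary electrophoresis, fluorescence) in transiently transfected HepG2 cells. Measured at 24 h after dosing; gain or loss of signal fitted versus DMSO.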

Experiment [5] is described as follows: ATG_Oct_MLP_CIS: Attagene CIS-FACTORIAL HepG2 Assay for human Octamer-Binding Transcription Factor (Oct) (AID 2282993). As to conditions: HepG2 Attagene cis-factorial Oct reporter, mRNA; actives raise or lower the signal. The procedure, abridged: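 HepG2 cells transiently transfected with cis-promoter-driven multiplexed reporter transcription units, dosed for 24 h. Reporter mRNA quantified by RT-PCR, fluorescent labelling, HpaI digestion and capillary electrophoresis; bidirectional fits versus DMSO baseline.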

Experiment [6] has as its target Cellular tumor antigen p53 (Homo sapiens) (UniProt P04637). As to the kind of experiment: ATG_p53_CIS: Attagene CIS-FACTORIAL HepG2 Assay for human p53 Transcription Factor (AID 2282994). The note with it: HepG2 p53 cis-element reporter, Attagene mRNA; actives raise or lower the signal. The procedure, abridged: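 Endogenous p53 activity read in transiently transfected HepG2 from a cis-element-driven reporter transcript after 24 h exposure. RNA reverse-transcribed, PCR-amplified, fluorescently labelled and sized by capillary electrophoresis; gain or loss fitted against DMSO baseline.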

A short description of experiment [7]: BSK_3C_TissueFactor: BioMAP Diversity Plus: 3C Assay for Tissue Factor Biomarker Activity (AID 2282997). As to conditions: BioMAP 3C HUVEC, tissue factor biomarker readout; actives raise or lower the signal. The procedure, abridged:
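In this endothelial system, HUVEC are treated for 24 h and Tissue Factor is assessed by ELISA, normalised to DMSO.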

The nature of experiment [8]: BSK_3C_uPAR: BioMAP Diversity Plus: 3C Assay for Urokinase-type plasminogen activator receptor (uPAR) Biomarker Activity (AID 2282998). The note with it: BioMAP 3C HUVEC, uPAR biomarker ELISA; actives raise or lower the signal. The procedure, abridged:
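Human umbilical vein endothelial primary cells were exposed to test chemical for 24 h. Cell-surface uPAR was then quantified by ELISA, and responses were fitted bidirectionally against DMSO as negative control and baseline.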
On the technique in general: In an ELISA, binding on a coated surface is turned into a signal by an enzyme label.

Experiment [9] is described as follows: BSK_3C_VCAM1: BioMAP Diversity Plus: 3C Assay for Vascular cell adhesion molecule 1 (VCAM1) Biomarker Activity (AID 2282999). As to conditions: BioMAP 3C HUVEC, VCAM1 ELISA, cytokine-stimulated; actives raise or lower the signal. The procedure, abridged: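 Activity fitted in both directions relative to DMSO, with ELISA measurement of the surface marker on primary HUVEC (3C) at 24 h post-treatment; parallel SRB staining (0.1% SRB, TCA-fixed, 560 nm) flagged overt cytotoxicity.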

Experiment [10] is described as follows: BSK_4H_Eotaxin3: BioMAP Diversity Plus: 4H Assay for Eotaxin 3 Biomarker Activity (AID 2283000).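 As to outcome: CCL26 protein level quantified by ELISA in parallel with SRB cytotoxicity check.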 The note with it: primary human endothelial cells (HUVEC); actives raise or lower the signal. The procedure, abridged:
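ELISA quantitation of CCL26 (Eotaxin-3) protein from chemically dosed human vascular endothelial cells at 24 h; increases and decreases both scored relative to DMSO-treated baseline.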

For experiment [11], the target named is human Peroxisome Proliferator-activated Receptor alpha (PPARa), PPARA (gene 5465) (UniProt Q07869). Description: ATG_PPARa_TRANS: Attagene TRANS-FACTORIAL HepG2 Assay for human Peroxisome Proliferator-activated Receptor alpha (PPARa) (AID 2283001; active = hit-call score of the fitted dose curve at least 0.9, where 1 is the maximum;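 as to AC50: potency for gain of reporter signal over DMSO so agonist or activator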). The procedure, abridged:
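Reporter transcripts quantified by RT-PCR plus capillary electrophoresis after 24 h treatment, fitted upward relative to DMSO. Cells: human HepG2 transiently carrying multiple GAL4-UAS reporter units driven by NR-Gal4 chimeras.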

Experiment [12] addresses human Peroxisome Proliferator-activated Receptor delta (PPARd), PPARD (gene 5467) (UniProt Q03181). Description: ATG_PPARd_TRANS: Attagene TRANS-FACTORIAL HepG2 Assay for human Peroxisome Proliferator-activated Receptor delta (PPARd) (AID 2283002; active = hit-call score of the fitted dose curve at least 0.9, where 1 is the maximum). The procedure, abridged: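 Transient HepG2 transfection (multiple GAL4-UAS RTUs, chimeric receptor-Gal4); 24 h dosing; total RNA → oligo(dT) RT → PCR → 6-FAM primer extension → HpaI cut → CE. Positive direction vs DMSO.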

Read-out in experiment [13]: Intercellular Adhesion Molecule 1 (ICAM1), ICAM1 (gene 3383)
As to the kind of experiment: BSK_3C_ICAM1: BioMAP Diversity Plus: 3C Assay for Intercellular Adhesion Molecule 1 (ICAM1) Biomarker Activity (AID 2283003). The note with it: primary human endothelial cells (HUVEC); actives raise or lower the signal. The procedure, abridged:
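ELISA readout of ICAM1 in human umbilical vein endothelial cells in the 3C system, taken 24 h post-dose. Gain or loss of signal versus DMSO was fitted in both directions, with SRB total-protein staining run in parallel.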

Experiment [14] deals with human Retinoic Acid Receptor beta (RARb), RARB (gene 5915) (UniProt P10826). As to the kind of experiment: ATG_RARb_TRANS: Attagene TRANS-FACTORIAL HepG2 Assay for human Retinoic Acid Receptor beta (AID 2283004; active = hit-call score of the fitted dose curve at least 0.9, where 1 is the maximum). The procedure, abridged:
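Fluorescent capillary-electrophoresis detection of GAL4-UAS reporter mRNA defines the endpoint, with induction over DMSO-treated wells scored as activity. Transiently transfected human hepatoma HepG2 cells expressing exogenous NR–Gal4 proteins are exposed to test chemicals for 24 h.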

Experiment [15] deals with Retinoic acid receptor alpha (Homo sapiens) (UniProt P10276). As to the kind of experiment: ATG_RARa_TRANS: Attagene TRANS-FACTORIAL HepG2 Assay for human Retinoic Acid Receptor alpha (RARa) (AID 2283005; active = hit-call score of the fitted dose curve at least 0.9, where 1 is the maximum). The procedure, abridged:
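Reporter transcripts, measured by RT-PCR with fluorescent labeling and capillary electrophoresis after 24 h dosing, reflect activity of an exogenous human RARa–GAL4 fusion in transiently transfected HepG2. Fitted for increase relative to DMSO.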

Experiment [16] in a line: BSK_3C_Proliferation: Cell Proliferation Assessment in the BioMAP Diversity Plus: 3C Assay (AID 2283006).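 As to AC50: potency may reflect either rise or fall in cell number versus DMSO.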 The note with it: primary human endothelial cells (HUVEC). The procedure, abridged:
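Proliferation as total protein: sulforhodamine B (0.1%) stain of TCA-fixed subconfluent human umbilical vein endothelial cells, absorbance 560 nm, 48 h after dosing. Activity fitted in both directions against DMSO baseline.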

The target of experiment [17] is Nuclear receptor subfamily 1 group I member 2 (Homo sapiens) (UniProt O75469). Description: ATG_PXR_TRANS: Attagene TRANS-FACTORIAL HepG2 Assay for human Pregnane X Receptor (PXR) (AID 2283008; active = hit-call score of the fitted dose curve at least 0.9, where 1 is the maximum). The procedure, abridged: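 Transactivation by exogenous PXR–GAL4 fusion measured as reporter transcript induction after 24 h compound treatment of transfected human HepG2 cells. Read-out via RT-PCR and capillary electrophoresis of labelled fragments, fitted upward relative to DMSO.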

In experiment [18] the target is human Retinoic Acid Receptor gamma (RARg), RARG (gene 5916) (UniProt P13631). As to the kind of experiment: ATG_RARg_TRANS: Attagene TRANS-FACTORIAL HepG2 Assay for human Retinoic Acid Receptor gamma (RARg) (AID 2283009; active = hit-call score of the fitted dose curve at least 0.9, where 1 is the maximum). The procedure, abridged: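 Transactivation of exogenous RARg-Gal4 fusion measured as reporter transcript induction after 24 h in transfected HepG2 cells. RNA reverse-transcribed, amplified, fluorescently labeled and resolved by capillary electrophoresis; increase relative to DMSO.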

The target of experiment [19] is human RAR-related Orphan Receptor beta (RORb), RORB (gene 6096) (UniProt Q92753). As to the kind of experiment: ATG_RORb_TRANS: Attagene TRANS-FACTORIAL HepG2 Assay for human RAR-related Orphan Receptor beta (RORb) (AID 2283010; active = hit-call score of the fitted dose curve at least 0.9, where 1 is the maximum). The procedure, abridged:
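Read-out is reporter mRNA induction, quantified by RT-PCR with fluorescent capillary electrophoresis, 24 h post-dose in transiently transfected HepG2 expressing exogenous NR-Gal4 chimera. Activity fitted upward versus DMSO.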

Chain of human Retinoic Acid Receptor beta (RARb), RARB (gene 5915) (P10826 whole entry, looked up, the tested form may be a part): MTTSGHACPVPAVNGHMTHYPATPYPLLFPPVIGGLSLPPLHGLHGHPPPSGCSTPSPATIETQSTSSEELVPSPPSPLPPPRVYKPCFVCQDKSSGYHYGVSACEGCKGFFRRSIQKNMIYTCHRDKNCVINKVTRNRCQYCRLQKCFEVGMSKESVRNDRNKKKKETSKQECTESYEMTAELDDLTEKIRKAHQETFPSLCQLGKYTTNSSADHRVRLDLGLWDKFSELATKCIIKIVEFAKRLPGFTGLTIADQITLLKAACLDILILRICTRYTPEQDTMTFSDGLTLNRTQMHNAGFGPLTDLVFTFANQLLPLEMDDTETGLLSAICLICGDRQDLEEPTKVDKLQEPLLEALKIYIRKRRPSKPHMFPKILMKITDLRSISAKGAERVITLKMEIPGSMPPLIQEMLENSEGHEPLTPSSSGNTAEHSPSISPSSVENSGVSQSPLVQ
Chain of Retinoic acid receptor alpha (Homo sapiens) (P10276 whole entry, looked up, the tested form may be a part): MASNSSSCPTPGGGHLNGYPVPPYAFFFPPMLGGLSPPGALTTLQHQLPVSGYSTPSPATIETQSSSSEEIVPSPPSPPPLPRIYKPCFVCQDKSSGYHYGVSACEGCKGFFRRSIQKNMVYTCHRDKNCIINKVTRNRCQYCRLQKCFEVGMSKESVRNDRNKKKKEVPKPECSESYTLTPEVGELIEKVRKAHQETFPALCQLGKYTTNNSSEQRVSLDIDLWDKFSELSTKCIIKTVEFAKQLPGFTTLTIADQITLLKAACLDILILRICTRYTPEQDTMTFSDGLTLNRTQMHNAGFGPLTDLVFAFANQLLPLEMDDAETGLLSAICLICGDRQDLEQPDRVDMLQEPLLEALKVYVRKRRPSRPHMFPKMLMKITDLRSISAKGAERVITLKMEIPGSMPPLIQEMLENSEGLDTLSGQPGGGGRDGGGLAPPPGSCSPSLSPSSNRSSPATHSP
Chain of human RAR-related Orphan Receptor beta (RORb), RORB (gene 6096) (Q92753 whole entry, looked up, the tested form may be a part): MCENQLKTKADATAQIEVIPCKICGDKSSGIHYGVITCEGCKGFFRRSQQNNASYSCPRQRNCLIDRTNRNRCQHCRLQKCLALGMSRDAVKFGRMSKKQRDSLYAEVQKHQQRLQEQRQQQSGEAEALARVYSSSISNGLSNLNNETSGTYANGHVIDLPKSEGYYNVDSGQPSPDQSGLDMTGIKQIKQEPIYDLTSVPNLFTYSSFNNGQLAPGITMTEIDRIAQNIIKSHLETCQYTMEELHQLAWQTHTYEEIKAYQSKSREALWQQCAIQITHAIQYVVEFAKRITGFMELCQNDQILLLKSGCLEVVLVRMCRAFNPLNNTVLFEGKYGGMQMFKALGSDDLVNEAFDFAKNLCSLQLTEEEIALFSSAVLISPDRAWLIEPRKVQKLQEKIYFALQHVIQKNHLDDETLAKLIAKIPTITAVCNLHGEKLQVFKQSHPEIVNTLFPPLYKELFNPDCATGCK
Chain of Myc proto-oncogene protein (Homo sapiens) (P01106 whole entry, looked up): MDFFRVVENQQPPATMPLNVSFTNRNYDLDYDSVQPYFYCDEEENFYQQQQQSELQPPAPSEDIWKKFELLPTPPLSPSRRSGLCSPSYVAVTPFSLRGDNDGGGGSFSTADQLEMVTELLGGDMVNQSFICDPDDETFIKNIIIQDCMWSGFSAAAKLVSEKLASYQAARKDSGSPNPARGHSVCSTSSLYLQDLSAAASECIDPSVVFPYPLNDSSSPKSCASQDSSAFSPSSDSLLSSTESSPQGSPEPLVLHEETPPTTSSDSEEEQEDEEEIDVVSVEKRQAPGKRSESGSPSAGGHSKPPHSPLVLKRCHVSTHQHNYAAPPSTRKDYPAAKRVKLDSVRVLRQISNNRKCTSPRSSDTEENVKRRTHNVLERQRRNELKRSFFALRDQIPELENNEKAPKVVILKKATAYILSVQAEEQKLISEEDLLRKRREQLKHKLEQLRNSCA
Chain of human Peroxisome Proliferator-activated Receptor delta (PPARd), PPARD (gene 5467) (Q03181 whole entry, looked up, the tested form may be a part): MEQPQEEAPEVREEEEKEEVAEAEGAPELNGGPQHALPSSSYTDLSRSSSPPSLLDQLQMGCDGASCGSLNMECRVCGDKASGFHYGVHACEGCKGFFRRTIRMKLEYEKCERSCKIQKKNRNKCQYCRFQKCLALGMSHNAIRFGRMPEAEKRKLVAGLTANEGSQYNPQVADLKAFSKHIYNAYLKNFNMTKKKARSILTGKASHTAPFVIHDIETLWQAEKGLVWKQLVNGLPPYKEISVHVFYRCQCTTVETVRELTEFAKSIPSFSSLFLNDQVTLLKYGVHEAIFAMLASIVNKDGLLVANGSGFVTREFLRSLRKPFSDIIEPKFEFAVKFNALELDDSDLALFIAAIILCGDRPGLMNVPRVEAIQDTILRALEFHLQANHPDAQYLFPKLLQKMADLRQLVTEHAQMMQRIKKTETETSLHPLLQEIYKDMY
Chain of Cellular tumor antigen p53 (Homo sapiens) (P04637 whole entry, looked up): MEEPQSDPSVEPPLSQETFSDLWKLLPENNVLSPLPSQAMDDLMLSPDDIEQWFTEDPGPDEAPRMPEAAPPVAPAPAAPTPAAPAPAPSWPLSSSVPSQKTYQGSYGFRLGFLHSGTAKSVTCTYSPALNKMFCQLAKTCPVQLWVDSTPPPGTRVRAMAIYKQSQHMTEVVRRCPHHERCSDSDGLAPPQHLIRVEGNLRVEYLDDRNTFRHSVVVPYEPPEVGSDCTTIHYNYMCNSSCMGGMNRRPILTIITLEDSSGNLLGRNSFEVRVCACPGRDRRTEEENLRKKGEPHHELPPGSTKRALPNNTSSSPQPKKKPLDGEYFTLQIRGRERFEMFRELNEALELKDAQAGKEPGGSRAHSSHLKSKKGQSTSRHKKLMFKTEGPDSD
Chain of Nuclear receptor subfamily 1 group I member 2 (Homo sapiens) (O75469 whole entry, looked up, the tested form may be a part): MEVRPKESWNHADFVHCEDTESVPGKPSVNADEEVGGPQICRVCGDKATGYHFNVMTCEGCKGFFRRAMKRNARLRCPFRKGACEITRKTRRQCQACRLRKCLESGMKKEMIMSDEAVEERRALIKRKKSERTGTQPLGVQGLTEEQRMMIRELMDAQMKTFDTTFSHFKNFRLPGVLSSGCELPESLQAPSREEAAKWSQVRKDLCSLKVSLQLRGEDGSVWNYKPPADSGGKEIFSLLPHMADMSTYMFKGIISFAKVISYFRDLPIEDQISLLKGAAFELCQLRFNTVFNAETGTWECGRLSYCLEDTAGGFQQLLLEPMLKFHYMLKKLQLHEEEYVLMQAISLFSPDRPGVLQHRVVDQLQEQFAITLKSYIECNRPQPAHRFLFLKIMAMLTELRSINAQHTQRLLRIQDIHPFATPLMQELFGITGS
Chain of human Retinoic Acid Receptor gamma (RARg), RARG (gene 5916) (P13631 whole entry, looked up, the tested form may be a part): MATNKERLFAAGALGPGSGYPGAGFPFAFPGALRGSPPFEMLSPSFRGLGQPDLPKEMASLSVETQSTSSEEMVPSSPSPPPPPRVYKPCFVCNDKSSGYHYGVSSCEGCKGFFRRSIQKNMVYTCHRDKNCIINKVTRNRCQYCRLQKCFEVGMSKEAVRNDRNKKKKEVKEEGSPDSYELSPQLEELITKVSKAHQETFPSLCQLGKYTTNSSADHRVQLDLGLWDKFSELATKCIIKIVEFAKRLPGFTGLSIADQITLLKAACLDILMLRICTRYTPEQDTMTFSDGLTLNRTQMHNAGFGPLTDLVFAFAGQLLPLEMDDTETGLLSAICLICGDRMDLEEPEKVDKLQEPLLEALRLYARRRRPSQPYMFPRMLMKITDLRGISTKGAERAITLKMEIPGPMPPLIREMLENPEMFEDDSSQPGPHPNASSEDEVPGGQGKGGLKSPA
Chain of human Peroxisome Proliferator-activated Receptor alpha (PPARa), PPARA (gene 5465) (Q07869 whole entry, looked up, the tested form may be a part): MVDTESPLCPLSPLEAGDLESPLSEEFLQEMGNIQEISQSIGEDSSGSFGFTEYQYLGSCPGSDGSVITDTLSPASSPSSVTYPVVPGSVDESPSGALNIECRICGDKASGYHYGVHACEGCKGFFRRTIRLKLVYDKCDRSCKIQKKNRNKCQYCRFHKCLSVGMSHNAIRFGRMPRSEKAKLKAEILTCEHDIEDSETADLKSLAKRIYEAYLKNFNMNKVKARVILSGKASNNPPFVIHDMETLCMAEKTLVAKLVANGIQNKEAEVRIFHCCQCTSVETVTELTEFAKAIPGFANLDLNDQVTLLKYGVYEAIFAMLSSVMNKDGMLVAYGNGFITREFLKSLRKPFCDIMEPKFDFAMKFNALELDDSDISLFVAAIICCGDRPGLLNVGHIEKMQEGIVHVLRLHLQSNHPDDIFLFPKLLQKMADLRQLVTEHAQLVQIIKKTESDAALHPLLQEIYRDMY

Usually AC50 stands for the midpoint of the concentration-response curve, whichever way the signal moves. `Oc1ccc(Cl)cc1Cc1ccccc1`: the AC50 in experiment [1] is 13.1 µM (active); in [2], 6.37 µM (active); in experiment [3], 16.7 µM (active); in [4], 8.4 µM (active) [middle of 9 runs]; in experiment [5] it was 6.94 µM (active) and 8.1 µM (active) and 14.8 µM (active); in experiment [7], 32.4 µM (active) [middle of 7 runs]. The concentration at half-maximal activity (AC50) was 29.2 µM (active) [middle of 7 runs] in [8]; 34.9 µM (active) [middle of 7 runs] in experiment [9]; 34.4 µM (active) [middle of 7 runs] in experiment [10]; 53.5 µM (active) in experiment [11]; 37.1 µM (active) [middle of 7 runs] in [13]; 24.8 µM (active) [middle of 7 runs] in [16]. Besides, the AC50 in experiment [17] is 6.4 µM (active) [middle of 5 runs]. The compound was classed as inactive in [1], in [2], in [3], in [4], in experiment [5] and in experiment [6]. The result in experiment [11], in [12], in experiment [14], in experiment [15], in experiment [17] and in experiment [18] was inactive. The compound was called inactive in experiment [19].
As for `O=C(O)CCCOc1ccc(Cl)cc1Cl`, the result in experiment [1], in experiment [4], in experiment [5], in experiment [6], in experiment [7] and in experiment [8] was inactive. In addition, the outcome in [9], in experiment [10], in experiment [11], in experiment [13], in [14] and in experiment [15] was inactive. The result in [16], in experiment [17] and in [19] was inactive. The AC50 in [4] was 63.9 µM (active).
As for `COP(=O)(OC)OC=C(Cl)Cl`, the compound was called inactive in [1], in experiment [3], in [7], in experiment [8], in [9] and in [10]. Moreover, the result in [12], in [13] and in experiment [17] was inactive. In addition, the concentration at half-maximal activity (AC50) in experiment [4] was 35.7 µM (active); in experiment [5], 11.5 µM (active); in [16], 17.6 µM (active).
